An excerpt weighted towards active compounds, which were near 19% of everything screened.
uPA generation = qHTS for Inhibitors of Cell Surface uPA Generation. Potency, µM (top dose mostly 38.3 µM), for inactives: top-dose activity change, negative = inhibition, hits mostly inhibitors. cell surface uPA generation assay, qHTS. hit rate 0.31% among 330,000. AID 540303, 2011; active = well fitted inhibition curve with a large enough effect; inconclusive = small, poorly fitted or top-dose-only effect; inactive = no such curve, though single readings can be large or run the other way; tested in mouse RAW 264.7 cells; also: potency is read from the fitted curve at half-maximal effect; nearly all actives have a fitted effect of over 55% in size
HT1080-NT tox = qHTS for induction of synthetic lethality in tumor cells producing 2HG: qHTS for the HT-1080-NT fibrosarcoma cell line; Potency, µM (doses to about 46.1 µM), inactives show at the top dose activity, negative = less viability, actives largely listed as cytotoxic; hit rate 1.6% among 360,000; HT-1080-NT fibrosarcoma viability, CellTiter-Glo ATP luminescence, 48 h;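 also: NT is the 2HG producing partner of a matched IDH1 knockdown line; potency is read from the fitted curve at half-maximal effect; 0% = DMSO-treated cells and -100% = media-only wells without cells; nearly all actives have a fitted effect of over 55% in size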
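Fibrosarcoma NT cells, 750 per well in 5% FBS RPMI, were exposed to compound for 48 hours. Viability: CellTiter-Glo luminescence.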
TDP1 cell CPT = qHTS for Inhibitors of human tyrosyl-DNA phosphodiesterase 1 (TDP1): qHTS in cells in presence of CPT; hit rate 12% among 420,000; chicken DT40 Tdp1-/-;hTDP1 cells + 20 nM CPT, ATP luminescence, 48 h; Potency, µM (titrated, usually from 46.2 µM), inactives show at the highest dose activity change, negative = growth inhibition, hits mostly inhibitors; also: potency is read from the fitted curve at half-maximal effect; nearly all actives have a fitted effect of over 55% in size
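Cell growth measured by CellTiter-Glo luminescence after a minimum 48 h, 37 C compound exposure with 20 nM CPT in Tdp1-knockout DT40 cells stably expressing hTDP1, seeded 400/well; qHTS titration format.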
TDP1 cell noCPT = qHTS for Inhibitors of human tyrosyl-DNA phosphodiesterase 1 (TDP1): qHTS in cells in absence of CPT. DT40 Tdp1-/- hTDP1 cells, no CPT, ATP luminescence, 48 h. AID 686978, 2013. hit rate 15% among 420,000. Potency, µM (highest dose often 46.2 µM), inactives show at the top dose activity change, negative = growth inhibition, usual class: inhibitors; also: potency is read from the fitted curve at half-maximal effect; nearly all actives have a fitted effect of over 55% in size
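Growth of hTDP1-complemented DT40 Tdp1-knockout cells is measured by ATP luminescence after at least 48 hr compound exposure at 37 °C, with DMSO substituting for the 20 nM CPT used in the parallel screen.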
IL1B secr inh = qHTS for Inhibitors of Inflammasome Signaling: IL-1-beta AlphaLISA Primary Screen | THP-1 LPS/ATP IL-1B secretion, AlphaLISA, 16 h; active compounds read low | activity change, % at 57.5 µM | hit rate 4.7% among 360,000 | AID 743279, 2014; in the data active = activity change below about -50%; inconclusive = mostly about -30% to -49%
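Secreted IL-1B measured by AlphaLISA bead assay after 16 h compound exposure of THP-1 cells; compounds (final up to 57.5 uM) added 1 h before LPS (250 ng/mL) and ATP (1.25 mM) stimulation; lower signal means less secretion.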
HT1080 IDH1KD tx = qHTS for induction of synthetic lethality in tumor cells producing 2HG: qHTS for the HT-1080-IDH1KD cell line; HT-1080 IDH1 knockdown viability, ATP luminescence, 48 h; Potency, µM (titrated, usually from 46.1 µM), for inactives: top-dose activity, negative = toxicity, usual class: cytotoxic; hit rate 2% among 360,000;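 also: potency is read from the fitted curve at half-maximal effect; 0% = DMSO wells and -100% = cell-free medium wells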
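After a 2 h attachment period, IDH1KD HT-1080 cells took pin-transferred compound for 48 h at 37 °C; ATP-based luminescence after 10 min room-temperature reagent incubation reported viability.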
The depositor's hits bear a star; ? = inconclusive; . = no result given. Unless noted, calls follow the shape of the dose curve; as a rule, active = well fitted curve in the direction sought with a large enough effect; inconclusive = small, poorly fitted or top-dose-only effect, or another doubt; inactive = no such curve, though single readings can be large; an effect the other way counts as inactive or inconclusive. Unless noted, % is scaled to controls: 0 for no effect and ±100 for the full control effect.

SMILES	uPA generation	HT1080-NT tox	TDP1 cell CPT	TDP1 cell noCPT	IL1B secr inh	HT1080 IDH1KD tx
CCCc1ccc(C(=O)NNc2ccccc2F)cc1	-12.3%	?	-13.0%	-3.5%	2.0	6.51µM*
CC(=O)NC(CC(C)C)C(=O)NC(Cc1ccccc1)C(N)=O (configuration not stated)	.	1.6%	3.6%	-7.1%	-0.5	4.0%
C[C@H](CO)N1C[C@H](C)[C@@H](CN(C)S(=O)(=O)c2cn(C)cn2)Oc2cc(Br)ccc2S1(=O)=O	.	3.9%	-1.0%	?	8.4	4.2%
Cc1c(Cl)cccc1NC(=O)CN1C(=O)CCn2nc(-c3cccn3C)cc21	.	.	-6.2%	-24.3%	.	.
O=C(CN1CCc2cc3c(cc2C1)OCCCO3)Nc1c(F)cccc1F	-8.8%	-7.4%	23.1µM*	?	-10.6	-5.6%
C/C=C/c1cnc2c(c1)C(=O)N([C@H](C)CO)C[C@@H](C)[C@@H](CN(C)C(=O)NC1CCCC1)O2	.	-2.1%	-4.0%	-0.5%	-0.7	-2.2%
Cc1cccc(-c2noc(CN(C(=O)CCc3ccccc3)C(C)C)n2)c1	20.8%	-22.3%	29.1µM*	?	-14.8	-14.3%
CCOC(=O)C1=CCN(S(C)(=O)=O)C1c1ccc(C)cc1 (configuration not stated)	.	15.5%	-5.3%	-13.6%	-4.9	19.9%
CCOC(=O)c1cc2sccc2n1CC(=O)c1ccc2c(c1)OCCO2	5.9%	-18.5%	14.6µM*	13µM*	12.7	-2.2%
CCc1ccc(-n2c(C)cc(/C=N/NC(=O)OC)c2C)cc1	-3.8%	-11.9%	?	25.9µM*	-0.1	-1.0%
O=C(Oc1ccc(Cl)c2cccnc12)N1CCCCC1	12.5%	0.0%	5.0%	-8.9%	10.0	-23.3%
Cc1cc(F)ccc1NC(=O)Cn1c(=O)ccc2cc(S(=O)(=O)N3CCC(C)CC3)ccc21	.	.	-9.1%	-17.2%	.	.
O=C(CN1N=C(c2ccc(Cl)cc2)CCC1=O)NCc1ccc(F)cc1	.	.	-18.1%	?	.	.
CO[C@H]1[C@H](NC(=O)c2cccc(F)c2)c2ccccc2C12CCN(Cc1ccco1)CC2	.	.	-2.5%	-15.9%	.	.
Cc1ccc2c(c1)N(C(=O)c1ccc(F)cc1)C(C)(C)CC2(C)c1ccccc1 (configuration not stated)	.	.	?	20.6µM*	.	.
O=C(Nc1ccc(Oc2ccccc2)cc1)c1ccc2sc([C@H]3C[C@H](O)[C@@H](CO)O3)nc2c1	.	7.31µM*	?	20.6µM*	62.6	2.59µM*
COc1ccc([N+](=O)[O-])cc1NC(=O)CSc1ccccc1	-0.7%	-15.4%	-19.5%	?	-9.4	-13.0%
Cc1ccc(Nc2c(-c3ccc(N(C)C)cc3)nc3ncccn23)cc1	-0.8%	26.5%	?	?	-7.8	16.7%
Cc1nccc2oc(=O)c(NC(=O)c3ccc(Cl)cc3)cc12	0.2%	10.2%	-3.7%	-7.5%	-20.9	6.6%
S=C(Nc1ccc(Br)cc1)N1CCn2cccc2C1c1cccnc1 (configuration not stated)	5.3%	-4.5%	?	?	-64.9*	-25.8%
O=C(Nc1ncccc1O)c1ccc(NS(=O)(=O)c2ccc3[nH]c(=O)[nH]c3c2)cc1	-3.2%	?	?	?	-2.1	?
Cc1nc(NC(=O)c2ccccc2)sc1-c1csc(NCc2ccco2)n1	-24.2%	?	23.1µM*	23.1µM*	-16.4	?
COc1ccccc1-c1ccc(SCC(=O)NCCc2ccccc2)nn1	26.7%	-0.6%	?	23.1µM*	-13.8	6.7%
COc1ccc(CNC2CCCc3ccccc32)c(OC)c1 (configuration not stated)	-0.1%	-20.1%	?	?	-50.1*	-14.4%
CCNc1nc(-c2sc(NC(=O)C(C)(C)C)nc2C)c(-n2cc(-c3ccccc3)nn2)s1	.	?	10.3µM*	7.31µM*	-76.5*	?
SMILES	uPA generation	HT1080-NT tox	TDP1 cell CPT	TDP1 cell noCPT	IL1B secr inh	HT1080 IDH1KD tx
CCCN(CCC)c1nc(-c2ccccc2F)nc2ccccc12	.	.	-3.8%	?	.	.
COc1ccc(NC(=O)C[C@@H]2C(=O)N(Cc3ccccc3)CC2(C)C)cc1	.	3.3%	-26.5%	20.6µM*	14.5	0.0%
CCc1ccc(S(=O)(=O)c2nnn3c2nc(Nc2ccc(F)cc2)c2cc(Cl)ccc23)cc1	.	.	3.66µM*	5.17µM*	.	.
Cc1ccc(S(=O)(=O)N2CCN(C(=O)COC(=O)/C=C/c3ccc(F)cc3)CC2)c(C)c1	0.5%	8.6%	?	?	-11.5	13.5%
Cc1cc(C(=O)CSc2nc3ccc(Cl)cc3[nH]2)c(C)n1Cc1ccco1	1.4%	-12.4%	20.6µM*	18.4µM*	12.3	-16.6%
O=C(NCCc1ccc(Cl)cc1)c1cc(-c2ccncc2)nc2ccccc12	19.3%	-27.5%	?	?	-12.9	-12.6%
O=S(=O)(Nc1ccc(-c2ccc(N3CCCC3)nn2)cc1)c1ccccc1Cl	.	.	?	-24.2%	.	.
CC1=C(C(=O)O)N2C(=O)C(NC(=O)C(N)c3ccc(O)cc3)C2SC1 (configuration not stated)	.	.	6.5%	-9.8%	.	.
O=C(Nc1cccc(OC(F)(F)F)c1)c1ccc(-c2cccnc2)c2ccoc12	.	-20.4%	?	?	-5.0	20.0%
CC(=O)Nc1ccc(NC(=O)c2ccc3sc([C@H]4C[C@H](O)[C@@H](CO)O4)nc3c2)cc1	.	28.3%	-10.5%	-1.7%	16.0	21.7%
CCOC(=O)Cc1csc(NC(=O)CC)n1	-1.0%	7.7%	7.5%	-2.8%	11.8	9.0%
CC1(C)Cc2ccccc2-c2nc3ccccc3c(=O)n21	-5.1%	-10.8%	?	11.6µM*	2.0	-1.2%
